High-throughput results: PubChem, National Center for Advancing Translational Sciences (NCATS)
NIH3T3 tox: cytotoxic compounds in NIH 3T3 cells | hit rate 4.3% among 94,000 | Potency, µM (top dose mostly 96.7 µM), for the others: top-dose activity change, negative = cytotoxicity, usual class: inhibitors | NIH 3T3 viability, CellTiter-Glo ATP luminescence, 48-72 h; note: nearly all actives have a fitted effect of over 55% in size
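Cytotoxicity was measured by CellTiter-Glo ATP luminescence after 48 or 72 h compound exposure at 37 °C. Mouse NIH 3T3 fibroblasts were seeded at 400 cells/well and dosed by 23 nL pin transfer.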
Luciferase inh: inhibitors of firefly (Photinus pyralis) luciferase | P08659 | purified P. pyralis luciferase, luminescence, biochemical | Potency, µM (series often up to 115 µM), usual class: inhibitors | hit rate 2.5% among 76,000; note: nearly all actives have a fitted effect of over 65% in size
Target sequence (P08659 whole entry, looked up): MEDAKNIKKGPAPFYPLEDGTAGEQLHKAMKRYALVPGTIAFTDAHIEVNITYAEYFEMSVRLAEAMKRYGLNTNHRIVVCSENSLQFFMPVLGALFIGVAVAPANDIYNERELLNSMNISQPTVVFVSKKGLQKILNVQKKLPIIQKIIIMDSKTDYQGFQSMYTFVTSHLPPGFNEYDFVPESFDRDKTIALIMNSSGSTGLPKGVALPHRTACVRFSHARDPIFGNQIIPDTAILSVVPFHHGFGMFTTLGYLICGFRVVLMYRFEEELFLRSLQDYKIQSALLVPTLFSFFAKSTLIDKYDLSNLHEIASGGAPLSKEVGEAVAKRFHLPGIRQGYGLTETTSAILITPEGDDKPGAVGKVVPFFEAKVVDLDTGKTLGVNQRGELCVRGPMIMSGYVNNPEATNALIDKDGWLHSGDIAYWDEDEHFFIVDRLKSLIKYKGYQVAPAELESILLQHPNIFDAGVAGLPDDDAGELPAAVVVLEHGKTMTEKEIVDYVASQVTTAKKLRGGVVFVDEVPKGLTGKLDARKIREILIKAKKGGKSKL
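Inhibitors were tested against purified firefly luciferase in a biochemical, low-substrate format (both substrates at 10uM) and luminescence measured with a CCD imager.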
HEK293 tox: cytotoxic compounds in HEK 293 cells; HEK 293 viability, ATP luminescence (CellTiter-Glo), 48-72 h; Potency, µM (doses to about 115 µM), inactives show top-dose activity change, negative = cytotoxicity, actives largely listed as inhibitors; hit rate 6.6% among 94,000; AID 1345083; note: nearly all actives have a fitted effect of over 60% in size
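Read-out: CellTiter-Glo ATP luminescence. Cells: HEK 293, 250 cells/well. Exposure: 48 or 72 hr, 37 degree Celsius.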
GPT2 inh: inhibitors of human GPT2 alanine aminotransferase; Potency, µM (titrated, usually from 57.7 µM), without a hit: at the top dose activity change, negative = inhibition, usual class: inhibitors; Recombinant GPT2, coupled pyruvate oxidase/HRP Amplex Red fluorescence; hit rate 0.25% among 100,000; Q8TD30; note: nearly all actives have a fitted effect of over 60% in size
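Recombinant GPT2 (10ng/uL) with 250uM a-KG and 2mM L-alanine, 30 min at room temperature, in HEPES pH 7.5 buffer. Pyruvate detected by pyruvate oxidase/HRP/Amplex Red fluorescence after 30 min in the dark; AOA (50uM) as positive control.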
hNpr1 antagonist: human Npr1 receptor antagonism; P16066; HEK293 hNpr1 GloSensor cGMP, ANP-stimulated luminescence; Potency, µM (highest dose often 46.3 µM), for inactives: top-dose activity change, negative = inhibition, usual class: inhibitors; hit rate 1.6% among 76,000; AID 1347048; calls by dose curve; note: nearly all actives have a fitted effect of over 60% in size
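HEK293 cells stably expressing human Npr1 and cGMP GloSensor pGS-40F, loaded 2 h with 2% GloSensor reagent, given compound 30 min at room temperature. Luminescence read before and 20 min after 0.1 nM hNppA.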
Starred values were filed as active, the others as inactive; i = inactive; ? = inconclusive; / = not tested or not shown; ! = not active in a repeat; [ ] = dose if it differs, or a comment. An excerpt weighted towards active compounds, which were near 10% of everything screened. Unless noted, calls come from the whole dose curve; as a rule, active = well fitted curve in the direction sought with a large enough effect; inconclusive = small, poorly fitted or top-dose-only effect, or another doubt; inactive = no such curve, though single readings can be large; an effect the other way counts as inactive or inconclusive. % is set by controls: 0 for no effect and ±100 for the full control effect; potency is the fitted concentration of half-maximal effect.

SMILES	NIH3T3 tox	Luciferase inh	HEK293 tox	GPT2 inh	hNpr1 antagonist
CC(C)CCNC(=O)c1cnc2c(c1)N([S+](=O)([O-])c1cccnc1)CCC2	?	i	0%[172 µM]	-6%[88.5 µM]	0%[70.6 µM]
Cc1noc(C)c1CC(=O)N1CCC2(CC1)CC(N(Cc1ccccc1)C1CC1)CCO2 (stereo not drawn)	-25%	i	?	i	4%
C/C(=C/CO)CC[C@H]1[C@]2(C)C[C@H](O)CC(C)(C)[C@H]2CC[C@]1(C)O	/	/	/	i	/
Cc1ccccc1N(C)C1CN(Cc2ccccc2)C1	89µM*	i	?	?	-8%[70.6 µM]
Cc1noc([C@@H]2CN(C(=O)c3occc3C)C[C@H]2CO)n1	-9%	i	4%	-4%	-6%
CO[C@H]1C(=O)N(C(C)C)[C@H]1C1CCN(C(=O)c2cnc(C)cn2)CC1	-5%	i	i	i	5%
CCN1c2cc(C(=O)NCc3ccccc3)ccc2C(=O)N2CCCCCC21 (stereo not drawn)	-24%	i	40µM*	i	-6%
O=C(CCc1ccccc1)N1C[C@@H](CO)[C@@H]2Oc3ccc(Cl)cc3[C@@H]21	?	/	79µM*	/	/
CCN1CC(c2ccccc2)CC2(CCN(C(=O)N3CCCC3)CC2)C1 (stereo not drawn)	-18%	i	-18%	i	1%
CCOc1ccccc1CN1CCCCCNC(=O)[C@@H]2CCC[C@@H]21	?	i	?	i	-10%
O=C(NCCc1ccccc1)c1ccc2nnc(-c3ccc(OC(F)(F)F)cc3)n2c1	?	/	?	i	/
COc1ccc(CN[C@H](C)c2onc(C)c2C(=O)O)cc1	-1%[138 µM]	i	-9%[172 µM]	3%[88.5 µM]	-5%[70.6 µM]
CCCn1ccc2sc(C)c(C(=O)O)c2c1=O	i	i	16%	i	-9%
CC(=O)Nc1ccc(CN2CCN3C(=O)N(Cc4ccc(C)cc4)C[C@H]3C2)cc1	-6%[174 µM]	i	79µM*	-1%[88.5 µM]	-26%[70.6 µM]
CC(=O)N1CCN(c2nccc(Nc3ccccc3Cl)n2)CC1	-28%[138 µM]	/	-19%[172 µM]	-8%[88.5 µM]	/
Cc1noc(-c2ccccc2Cl)c1C(=O)NCc1ccccc1Cl	?	i	-17%	3%	-1%
CN(Cc1cccnc1)c1nc2c(c(=O)[nH]1)CCN(Cc1ccccc1C(F)(F)F)CC2	?	i	20µM*	i	?
c1ncnc(NCC2(N3CCOCC3)CCCCCC2)n1	-19%	i	-7%	i[11.5 µM]	-1%
O=C(Cc1cccn1-c1ccc(Cl)cc1)NC1CCCC1	-11%	i	?	i	2%
CCc1nc2c(c(-c3ccc(OC)cc3)n1)CCN(C(=O)c1ccccc1F)CC2	40µM*	/	-19%	i	/
CC1=C[C@@H](CN2CCCCC2)[C@H](C(C)C)C[C@H]1Cc1nnc(-c2cncn2C)o1	?	i	100µM*	i	2%[70.6 µM]
CCOc1ccc(NC(=O)Cn2c(-c3cccc(Cl)c3)nc(C)c(CCO)c2=O)cc1	32µM*	i	?	5%	-11%
OC[C@@H]1CNC[C@H]1C1CCN(Cc2cccc(C(F)(F)F)c2)CC1	?	i	79µM*	i	7%
COc1ccccc1Nc1ccnc(N2CCC(NC(=O)c3ccc(F)cc3)CC2)n1	-28%	/	-29%	i	/
O=C(NC1CCN(c2ccnc3ccnn23)C1)c1ccc(C(F)(F)F)cc1 (stereo not drawn)	?	/	?	-14%	/
SMILES	NIH3T3 tox	Luciferase inh	HEK293 tox	GPT2 inh	hNpr1 antagonist
O=C(C1CCCN1[S+](=O)([O-])c1cccc(C(F)(F)F)c1)N1CCC(c2ccccc2)CC1 (stereo not drawn)	35µM*	/	25µM*	-3%	/
Cc1cc(C)cc(-c2ccccc2C=O)c1	?	/	?	i	/
COc1ccccc1-c1ccc2c(C(=O)N(C)C)nn(C)c2n1	1%[138 µM]	/	-7%[172 µM]	-4%[88.5 µM]	/
CN(Cc1ccccc1)[C@@H]1C[C@@H]2CO[C@H](c3ccccc3)C[C@@H]2C1	-38%	/	?	/	/
Cc1nn(-c2ccccc2)c2c1C(C1CC1)N(C1CCN(C(=O)c3ccccc3Cl)C1)C2=O (stereo not drawn)	22µM*	/	35µM*	/	/
O=C1c2c(O)ccc(O)c2C(=O)c2c(NCCNCCO)ccc(NCCNCCO)c21	/	/	/	10µM*!	/
Fc1ccccc1CN1CCNc2cnc(Oc3ccccc3)cc2C1	?	i	79µM*	-15%[88.5 µM]	-4%[70.6 µM]
CC(C)C[C@@H]1N[C@H](C(=O)NCc2ccccc2)Cc2cn(Cc3cccnc3)c3cccc1c23	?	i	25µM*	-10%	-21%
COc1ccc(-c2ccc3ncc(Nc4ccc(OC)c(OC)c4)n3n2)cn1	?	?	?	-14%[88.5 µM]	-15%[70.6 µM]
CNC(=O)[C@@H]1C[C@H](Oc2cccnc2)CN1C(=O)C(C)C	-22%	i	-15%	-19%	-10%
O=C(NCCN1CCOCC1)c1c(-c2ccccc2)cc(=O)n2c1CCC2	-16%	/	-16%	-15%	/
COc1ccc(S(=O)(=O)Nc2ccc(C)n(CC(=O)N(C)Cc3ccco3)c2=O)cc1	3%	i	32µM*	-1%	-1%
COc1ccc2[nH]c(CN3CCC(CCC(=O)NCc4ccc(F)cc4)CC3)c(C)c2c1	?	i	28µM*	4%	0%
CCN1C(=O)C2CC3(CCN(Cc4cccc(OC(F)(F)F)c4)CC3)CN2C1=O (stereo not drawn)	?	i	40µM*	1%	-21%
Cc1ccc(-c2c(C(=O)NCCCc3ccccc3)nc3sccn23)cc1	28µM*	/	18µM*	i	/
CNC(=O)c1cnc2c(c1)N(C(=O)Cc1ccc(C(C)C)cc1)CCC2	?	i	?	?	-15%[70.6 µM]
CC1(COc2cccnc2)COc2ccc(C(=O)Nc3ccc4[nH]ccc4c3)cc2N1 (stereo not drawn)	89µM*	40µM*	?	5%[88.5 µM]	-13%[70.6 µM]
COc1ccc(-c2cc3c(=O)n(CCNC(=O)c4cccc5[nH]ccc45)ccn3n2)cc1	?	6.3µM*	32µM*	i	-22%
CCCCn1c(=O)c(C(=O)N2CCN(C(=O)Nc3ccc(Cl)cc3)CC2)nc2cccnc21	?	/	-24%	i	/
CC1=C[C@@H](CC#N)[C@H](C(C)C)C[C@H]1CC(=O)N1CCC(C)CC1	?	i	71µM*	5%[88.5 µM]	-14%[70.6 µM]
Cc1cn2cc(C(=O)NCc3cn4c(n3)SCC4)ccc2n1	1%	i	i	-1%	2%
O=C(NC1CCCc2c1[nH]c1c(Cl)cccc21)c1n[nH]c2c1CCC2 (stereo not drawn)	28µM*	i	?	i	-18%
CNC(=O)[C@@H]1C[C@H](n2cc(CNC(=O)Nc3cccc(Cl)c3)nn2)CN1	-1%	i	-2%	-11%	0%
